Laboratory results from PubChem BioAssay (Tox21).
Active and inactive are the calls of the source. Calls come from the whole dose curve; as a rule, active = well fitted curve in the direction sought with a large enough effect in the repeat runs; inconclusive = weak or mixed curves; inactive = flat fitted curve, though single readings scatter.

assay: qHTS assay to test for compound auto fluorescence at 590 nm (red) in HepG2 cell free culture (AID 720684); conditions: cell-free medium autofluorescence, red 540/590 nm; series mostly up to 91.3 µM; fluorescence, % of Rose Bengal: at the top concentration
From the text: U.S. Tox21 Program National Center for Advancing Translational Sciences [NCATS] NIH Chemical Genomics Center [NCGC] U.S. Environmental Protection Agency [EPA] National Institutes of Environmental Health Sciences [NIEHS] National Toxicology Program [NTP] U.S. Food and Drug Administration [FDA] Tox21 Assay Overview: Compound auto fluorescence often interferes with screening of the compound library against various biological targets and signaling pathways. Some of these compounds may have fluorophoric properties. Such properties may interfere with the assay outputs resulting in false positives and/or negatives. To decrease such complications and ensure the compound activities are relevant in terms of biological response, the Tox21 10K compound library was screened for auto fluorescence. From the fluorophores used as reporter signals in our screening assays, the auto fluorescence equivalencies of compounds against three fluorophores have been evaluated: Triamterene, Fluorescein and Rose Bengal sodium for blue, green and red fluorescence, respectively. The fluorescence intensities were measured using Excitation/Emission wavelengths at 405/460nm, 485/535nm and 540/590nm for blue, green and red labels, respectively. This assay includes the red fluorescence data.
Tox21 Assay Protocol Summary: 5 uL of culture medium (MEM containing 10% FBS) per well was dispensed into black wall/clear bottom 1536-well plates using a Multidrop Combi Dispenser (ThermoFisher Scientific, Waltham, MA). After 23 nL compound or DMSO vehicle was transferred into assay plate by a pintool work station (Kalypsys, San Diego, CA), fluorescence intensities in the assay plates were measured by an Envision (PerkinElmer, Shelton, CT) plate reader using three labels for measuring blue, green and red fluorescence at […] 460, 535 and 590nm respectively.
% is set by controls: 0 for no effect and ±100 for the full control effect.

| SMILES | outcome | fluorescence, % of Rose Bengal |
| --- | --- | --- |
| CO/N=C(/C(=O)N[C@@H]1C(=O)N2C(C(=O)O)=C(COC(N)=O)CS[C@H]12)c1ccco1 | inactive | – |
| CC(C)=CCC1C(=O)N(c2ccccc2)N(c2ccccc2)C1=O | – | -0.0539% [at 46 µM] (inactive) |
| CCCCCCCCCCCCCCN(CCO)CCO | – | -0.355% (inactive) |
| COC(=O)CS | – | -0.0025% (inactive) |
| O=C(Nc1cccc2c(=O)cc(-c3nn[nH]n3)oc12)c1ccc(OCCCCc2ccccc2)cc1 | – | -0.109% [at 46 µM] (inactive) |
| N#[N+]c1ccc2c(S(=O)(=O)[O-])cccc2c1O | – | 0.0259% (inactive) |
| O=C(/C=C/c1ccccc1)OCCc1ccccc1 | – | 0.064% (inactive) |
| Cc1ccc(Cl)c(Nc2ccccc2C(=O)O)c1Cl | – | 0.0057% [at 46 µM] (inactive) |
| CC(=O)Oc1ccc([N+](=O)[O-])cc1CCl | – | 0.145% (inactive) |
| O=C(CCc1ccc(O)cc1)c1c(O)cc(O)cc1O | – | -0.0055% [at 95.7 µM] (inactive) |
| C=C(C)C(=O)OCCOCCOC(=O)C(=C)C | – | 0.0027% (inactive) |
| CCC(C)COC(C)=O (stereo not given) | – | 0.012% (inactive) |
| C=C/C(C)=C/C/C=C(\C)CCC=C(C)C | – | -0.144% (inactive) |
| CCCCCCCCCCC(=O)O | – | 0.128% [at 95.7 µM] (inactive) |
| Nc1ncnc2c1ncn2[C@H]1CC[C@@H](CO)O1 | inactive | – |
| CO[C@]1(NC(=O)CSC(F)F)C(=O)N2C(C(=O)O)=C(CSc3nnnn3CCO)CO[C@H]21 | – | -0.185% [at 46 µM] (inactive) |
| CCn1cc(C(=O)O)c(=O)c2cc(F)c(N3CCNCC3)cc21 | inactive | – |
| CN1CCCN=C1COC(=O)C(O)(c1ccccc1)C1CCCCC1 (stereo not given) | – | 0.0101% [at 46 µM] (inactive) |
| O=C1c2ccccc2C(=O)c2c(O)c(O)cc(O)c21 | – | 4.6% (inactive) |
| O=C1NC(=O)c2cc([N+](=O)[O-])ccc21 | – | -0.0406% (inactive) |

| SMILES | outcome | fluorescence, % of Rose Bengal |
| --- | --- | --- |
| CCC(C)(C)OC | – | -0.112% (inactive) |
| CCOc1ccccc1O[C@H](c1ccccc1)[C@H]1CNCCO1 | – | -0.0021% [at 46 µM] (inactive) |
| N#CCc1ccc(Cl)cc1Cl | – | 0.0282% (inactive) |
| O=C(Cn1ccnc1[N+](=O)[O-])NCCO | – | -0.146% [at 46 µM] (inactive) |
| CC(C)Nc1cccnc1N1CCN(C(=O)c2cc3cc(NS(C)(=O)=O)ccc3[nH]2)CC1 | – | 0.051% [at 46 µM] (inactive) |
| O=C1C(=O)c2ccccc2C(O)=C1C1CCC(c2ccc(Cl)cc2)CC1 (stereo not given) | – | 0.0009% [at 18.6 µM] (inactive) |
| C[C@@H]1CN(CCCn2c3ccccc3c3ccccc32)C[C@H](C)N1 | – | 0.0563% [at 46 µM] (inactive) |
| CCOC(=O)OC(C)OC(=O)[C@@H]1N2C(=O)[C@@H](NC(=O)[C@H](N)c3ccccc3)[C@H]2SC1(C)C (stereo not given in full) | – | 0.701% [at 18.6 µM] (inactive) |
| Oc1ccc(Cl)c2cccnc12 | – | 0.272% [at 46 µM] (inactive) |
| CN(C)CCN1C(=O)c2ccccc2N(C)c2ccccc21 | – | -0.226% [at 46 µM] (inactive) |
| c1ccc2c(c1)CCc1ccccc1N2 | – | -0.144% (inactive) |
| Cc1ccc(CO)cc1 | – | 0.0157% [at 95.7 µM] (inactive) |
| N#CCCN(CCO)CCO | – | -0.307% (inactive) |
| CC1(C)[C@H](C(=O)O)N2C(=O)C[C@H]2S1(=O)=O | – | 0.0439% [at 46 µM] (inactive) |
| CCCCCCCCC(CCCCCC)C(=O)O (stereo not given) | – | 0.208% (inactive) |
| CCOC(=O)c1ccccc1C(=C1C=C(Br)C(=O)C(Br)=C1)c1cc(Br)c(O)c(Br)c1 | – | -0.349% (inactive) |
| CCC=CC#N | – | 0.0892% (inactive) |
| Brc1cc(Br)c(Oc2cc(Br)c(Br)cc2Br)cc1Br | – | -0.0531% [at 46 µM] (inactive) |
| CCCCCCCCOc1ccc(C(=O)O)cc1 | – | -0.0167% (inactive) |
| CCC(=O)OC | – | 0.0907% (inactive) |
